{"source": "PubChem BioAssay (EPA / NIEHS)", "note": "The source made the active and inactive calls. Rule for the calls: active = hit-call score of the fitted dose curve at least 0.9, where 1 is the maximum; inactive = score below 0.9.", "data": [{"test": "ATG_M_06_CIS: Attagene CIS-FACTORIAL HepG2 Assay for M06 Transcription Factor (Internal Marker) (AID 2282950)", "details": "HepG2 Attagene CIS-FACTORIAL M06 internal marker reporter; actives raise or lower the signal", "method": "ATG_CIS is a cell-based, multiplexed-readout assay that uses HepG2, a human liver cell line, with measurements taken at 24 hours after chemical dosing in a 24-well plate.ATG_M_06_CIS is one of 52 assay component(s) measured or calculated from the ATG_CIS assay. It is designed to make measurements of mRNA induction, a form of inducible reporter, as detected with fluorescence intensity signals by Reverse transcription polymerase chain reaction (RT-PCR) and Capillary electrophoresis technology.Data from the assay component ATG_M_06_CIS was analyzed into 1 assay endpoint. This assay endpoint, ATG_M_06_CIS, was analyzed with bidirectional fitting relative to DMSO as the negative control and baseline of activity. Using a type of inducible reporter, measures of mRNA for gain or loss-of-signal activity can be used to understand the background control at the transcription factor-level as they relate to the gene . Furthermore, this assay endpoint can be referred to as a secondary readout, because this assay has produced multiple assay endpoints where this one serves a background control function. To generalize the intended target to other relatable targets, this assay endpoint is annotated to the background measurement intended target family, where the subfamily is internal marker.\nHuman liver HepG2 cells are transiently transfected with multiple reporter transcription units (MRTUs) in 6-well plates using FuGene 6 reagent (Roche; 3 ml FuGene/1 mg DNA). The MRTU constructs are regulated by a cis-regulating element (promoter). […] A major difference between the CIS and TRANS system is that in CIS activities of endogenous TFs are measured, whereas the TRANS assay evaluates changes in activities of exogenous, chimeric NR-Gal4 proteins. […] At the end of 24 hour incubation, total RNA was isolated using TriZol reagent (Invitrogen). The isolated RNA is then reverse-transcribed using oligo(dT) primer and Mo-MLV reverse transcriptase (Invitrogen) with DNAse I (Ambion) treatment for 30 min. The one-tenth of the produced cDNA was amplified by PCR using Taq DNA polymerase (Invitrogen) and two reporter sequence-specific primers. The PCR products were fluorescently labeled by primer extension with 6-arboxyfluorescein (6-FAM) 5'-labeled reporter sequence-specific primer (2 min at 95 C, 20 s at 68 C and 10 min at 72 C) and these products were digested with 5U of HpaI (New England Biolabs) for 2h at 37 C. The fragments were purified using Qiaquick PCR columns (Qiagen), analyzed on an ABI 3130xL genetic analyzer (Applied Biosystems) with peak positions identified by using a set of X-rhodamine (ROX)-labeled MapMarker1000 molecular weight standards (BioVentures). The raw capillary electrophoresis data was processed using Attagraph software (Attagene).", "values": [{"smiles": "Oc1ccc(Cl)cc1", "outcome": "inactive"}, {"smiles": "CCOC(=O)COc1ccc(Cl)cc1Cl", "outcome": "inactive"}, {"smiles": "SCc1ccco1", "outcome": "inactive"}, {"smiles": "BrCBr", "outcome": "inactive"}, {"smiles": "COc1cc(OC)c(OC)cc1C=O", "outcome": "inactive"}, {"smiles": "C[N+](C)(C)CC(=O)[O-]", "outcome": "inactive"}, {"smiles": "O=S(=O)(c1ccccc1)c1ccccc1", "outcome": "inactive"}, {"smiles": "CN(C)N", "outcome": "inactive"}, {"smiles": "O=C(NCNC(=O)NC1C(=O)NC(=O)N1CO)NC1C(=O)NC(=O)N1CO", "note": "(stereo not given)", "outcome": "inactive"}, {"smiles": "O=C1C(Cl)=C(Cl)C(=O)C(Cl)=C1Cl", "outcome": "inactive"}, {"smiles": "CC(Cc1ccc(C(C)(C)C)cc1)CN1C[C@@H](C)O[C@@H](C)C1", "note": "(stereo not given in full)", "outcome": "inactive"}, {"smiles": "Cc1ccc(OP(=O)(Oc2ccc(C)cc2)Oc2ccc(C)cc2)cc1", "note": "(tested in a mixture with another compound)", "outcome": "inactive"}, {"smiles": "CC(C)(Cl)Cl", "outcome": "inactive"}, {"smiles": "N#CCNCC#N", "outcome": "inactive"}, {"smiles": "Cc1ncc(C[n+]2csc(CCO)c2C)c(N)n1", "outcome": "inactive"}, {"smiles": "CCOP(=O)(OCC)Oc1ccc([N+](=O)[O-])cc1", "outcome": "inactive"}, {"smiles": "O=C(CCl)c1ccccc1", "outcome": "inactive"}, {"smiles": "O=C(O)COc1ccccc1", "outcome": "inactive"}, {"smiles": "[Cl][Sb]([Cl])[Cl]", "outcome": "inactive"}, {"smiles": "C=Cc1cccc(CCl)c1", "outcome": "inactive"}, {"smiles": "CC[N+](=O)[O-]", "outcome": "inactive"}, {"smiles": "Cc1ccc(N(SC(F)(Cl)Cl)S(=O)(=O)N(C)C)cc1", "outcome": "inactive"}, {"smiles": "O=S(=O)(O)OOS(=O)(=O)O", "outcome": "inactive"}, {"smiles": "CCC(C)(C)O", "outcome": "inactive"}, {"smiles": "O=C(CCN1CC1)OCC(CO)(COC(=O)CCN1CC1)COC(=O)CCN1CC1", "outcome": "inactive"}, {"smiles": "O=C1C=CC(=O)C=C1", "outcome": "inactive"}, {"smiles": "CCOP(=O)(OCC)OCC", "outcome": "inactive"}, {"smiles": "CCCCCc1cc(O)cc(O)c1", "outcome": "inactive"}, {"smiles": "C=CC(=O)OCCCCOC(=O)C=C", "outcome": "inactive"}, {"smiles": "Nc1ccc([N+](=O)[O-])cc1N", "outcome": "inactive"}, {"smiles": "CCCCCCCCCCCC#N", "outcome": "inactive"}, {"smiles": "O=c1[nH]c(Cl)c(Cl)cc1Cl", "outcome": "inactive"}, {"smiles": "Nc1ccc(Cl)c(Cl)c1", "outcome": "inactive"}, {"smiles": "C[C@]12CCC(=O)C(O)=C1CC[C@@H]1[C@@H]2CC[C@]2(C)C(=O)CC[C@@H]12", "outcome": "inactive"}, {"smiles": "CC1(C)CC(=O)CC(C)(C)N1[O]", "outcome": "inactive"}, {"smiles": "O=C(O)CCCc1ccc(N(CCCl)CCCl)cc1", "outcome": "inactive"}, {"smiles": "C[N+](C)=CCl", "outcome": "inactive"}, {"smiles": "Cl/C=C\\CCl", "outcome": "inactive"}, {"smiles": "CC(O)CN(CC(C)O)CC(C)O", "note": "(stereo not given)", "outcome": "inactive"}, {"smiles": "N#Cc1cc(I)c(O)c(I)c1", "outcome": "inactive"}]}]}
